Source: PubChem BioAssay (National Center for Advancing Translational Sciences (NCATS))
This is a sample that favours compounds with a hit; in the whole collection about 7.5% have one here.
Giardia FBPA inh: blocks Giardia fructose-bisphosphate aldolase activity; purified Giardia FBPA; 290,000 compounds, 0.71% hits; A8B2U2; Potency, µM (top dose mostly 59.6 µM), for the others: at the highest dose activity, negative = inhibition, hits mostly inhibitors; AID 2451; note: potency is the fitted concentration of half-maximal effect; nearly all actives have a fitted effect of over 55% in size
Target sequence (A8B2U2 whole entry, looked up): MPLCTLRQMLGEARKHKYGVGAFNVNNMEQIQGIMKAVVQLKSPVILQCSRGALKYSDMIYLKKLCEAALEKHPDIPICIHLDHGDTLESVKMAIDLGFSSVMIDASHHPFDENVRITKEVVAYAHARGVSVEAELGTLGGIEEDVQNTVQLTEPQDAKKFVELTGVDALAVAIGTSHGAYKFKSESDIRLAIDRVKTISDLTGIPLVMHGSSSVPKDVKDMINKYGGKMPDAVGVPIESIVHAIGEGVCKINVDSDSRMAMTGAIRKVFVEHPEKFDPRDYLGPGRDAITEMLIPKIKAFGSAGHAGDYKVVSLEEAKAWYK
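Giardia FBPA (40 nM reagent) was preincubated 10 min at RT with compound (up to 57.5 uM final), then substrate plus GAPDH/TPI/NAD/arsenate coupling system with diaphorase/resazurin was added; resorufin fluorescence (525/598 nm) was read after 20 min.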
VACV Venus inh: vaccinia inhibition (Venus reporter). Vaccinia virus Venus reporter expression, fluorescence. Potency, µM (doses to about 36.5 µM), inactives show at the top dose activity change, negative = inhibition, hits mostly inhibitors. 330,000 compounds, 0.46% hits; calls by dose curve; tested in A549 cells; note: potency is the fitted concentration of half-maximal effect; nearly all actives have a fitted effect of over 30% in size
HCMV antiviral: inhibitors of human cytomegalovirus | HFF cells, HCMV-luciferase reporter, 72 h; stronger effect = lower value | activity change, negative = inhibition, % at 57.5 µM | 410,000 compounds, 4.5% hits; in the data active = activity change below about -60%; inconclusive = no clear call, values can overlap the other calls; inactive = above about -39%
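HFF cells seeded 16 h at 37C, treated with compounds, infected with luciferase-reporter HCMV at MOI 1 PFU/cell; luciferase read at 72 h post infection, normalized to buffer-only and Salinomycin controls.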
FMDV antiviral: blocks foot and mouth disease virus; FMDV antiviral cell-based qHTS; Potency, µM (titrated, usually from 57.9 µM), for inactives: at the top dose activity change, negative = inhibition, usual class: inhibitors; 410,000 compounds, 1.2% hits; calls by dose curve; tested in HEK293T cells; note: read-out not given here; potency is the fitted concentration of half-maximal effect; nearly all actives have a fitted effect of over 45% in size
Vaccinia mCherry: vaccinia inhibition (mCherry reporter) | Vaccinia virus mCherry reporter infection, fluorescence | Potency, µM (highest dose often 36.5 µM), without a hit: at the highest dose activity change, negative = inhibition, most hits filed as inhibitors | 310,000 compounds, 0.63% hits; calls by dose curve; tested in A549 cells; note: potency is the fitted concentration of half-maximal effect; nearly all actives have a fitted effect of over 35% in size
HCV inhibitor: HCV inhibition; Huh7.5.1 HCVcc-Cre infection, luciferase reporter, 44 h; Potency, µM (doses to about 41.8 µM), without a hit: at the highest dose activity change, negative = inhibition, actives largely listed as inhibitors; 340,000 compounds, 3.4% hits; AID 651820; note: potency is the fitted concentration of half-maximal effect
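After 44 h co-culture of compound, cells and HCVcc-Cre (~0.5 moi), substrate is added for 15 min at room temperature and luciferase measured over 15 sec. Cells were seeded at 1,000/well and pre-cultured 4 h.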
Active calls of the source: *; ! = not active in a repeat; [ ] = another dose, or the depositor's remark. Unless noted, calls come from the whole dose curve; as a rule, active = well fitted curve in the direction sought with a large enough effect; inconclusive = small, poorly fitted or top-dose-only effect, or another doubt; inactive = no such curve, though single readings can be large; an effect the other way counts as inactive or inconclusive. % is set by controls: 0 for no effect and ±100 for the full control effect.

CC(C)(C)OC(=O)N(Cc1ccccc1)Cc1cccc(OCc2cccc(NC(=O)c3ccccc3)c2)c1 was read as VACV Venus inh 0%, HCMV antiviral -28, FMDV antiviral inconclusive, Vaccinia mCherry -1% and HCV inhibitor 7.9µM*.
Cc1cnc(C(=O)Nc2cccc3cccnc23)cn1 was read as Giardia FBPA inh 3%, VACV Venus inh inconclusive, HCMV antiviral -89*, FMDV antiviral 12%, Vaccinia mCherry inconclusive and HCV inhibitor inconclusive.
`O=C(NC1CCCN(C2Cc3ccccc3C2)C1)c1ccc(F)cc1Cl` (stereo not given) gave Giardia FBPA inh 2%, HCMV antiviral 30, FMDV antiviral 9% and HCV inhibitor 1%.
Cc1ccc(-n2nc(C(=O)Nc3cccc(C#N)c3)c3c4ccccc4n(C)c3c2=O)cc1 was read as VACV Venus inh -2%, HCMV antiviral -6, FMDV antiviral -16% and Vaccinia mCherry -12%.
Screening COc1ccccc1CN1CC[C@@]2(CCCN(C(=O)c3ccco3)C2)C1 returned Giardia FBPA inh -7% and FMDV antiviral 2%.
Screening Cc1ccc2c(CN3CCN(C(=O)c4ccc(Br)cc4)CC3)cc(=O)oc2c1 returned VACV Venus inh -10%, HCMV antiviral 38, FMDV antiviral -21% and Vaccinia mCherry -15%.
`O=c1c2cc(Br)ccc2nc2n1CCCCC2` gave VACV Venus inh -12%, FMDV antiviral 55%, Vaccinia mCherry -17% and HCV inhibitor 7%.
`COc1ccc(NS(=O)(=O)c2ccc3c(c2)CCCN3C(C)=O)cc1` gave Giardia FBPA inh 16%, VACV Venus inh -17%, HCMV antiviral inconclusive, FMDV antiviral 18%, Vaccinia mCherry -21% and HCV inhibitor 22%.
CCNc1ncc2nc(-c3cccs3)c(=O)n(-c3ccc(OC)cc3)c2n1 was read as Giardia FBPA inh -2% and FMDV antiviral 7%.
For CC(=O)Nc1nonc1-c1nnc(SCC(=O)Nc2ccc(C)c(Cl)c2)n1C the results were VACV Venus inh -10%, HCMV antiviral -6, FMDV antiviral -17% and Vaccinia mCherry -8%.
Screening O=S(=O)(c1ccc(-c2n[nH]c(=S)o2)cc1)N1CCCCC1 returned VACV Venus inh -5%, HCMV antiviral -24, FMDV antiviral 5%, Vaccinia mCherry inconclusive and HCV inhibitor 15%.
`CCOc1ccccc1N(CC(=O)Nc1ccc(OC)c(Cl)c1)S(=O)(=O)c1ccccc1` gave VACV Venus inh -6%, HCMV antiviral -62*, FMDV antiviral -7% and Vaccinia mCherry -16%.
`COc1ccc([N+](=O)[O-])cc1NC(=O)c1ccc(C)o1` gave Giardia FBPA inh 3%, VACV Venus inh -3%, HCMV antiviral -103*, FMDV antiviral -13%, Vaccinia mCherry -10% and HCV inhibitor inconclusive.
For Oc1ccc(NCc2ccc(OCc3ccccc3)cc2)cc1 the results were Giardia FBPA inh inconclusive, VACV Venus inh -1%, HCMV antiviral -63*!, FMDV antiviral 24%, Vaccinia mCherry -10% and HCV inhibitor -23%.
COc1cc2c(cc1OC)C(C1C(=O)CCCC1=O)N(C(=O)CCl)CC2 (stereo not given) was read as Giardia FBPA inh -5%, HCMV antiviral -36, FMDV antiviral 5% and HCV inhibitor -6%.
Screening COc1cccc(OC)c1C(=O)Nc1ccc2c(c1)CCCN2S(=O)(=O)c1ccc(C)cc1 returned VACV Venus inh -6%, HCMV antiviral -64*!, FMDV antiviral -13%, Vaccinia mCherry 3% and HCV inhibitor inconclusive.
For Cc1ccc2c(C)nc(Nc3nc(CSc4nnc(C)s4)cc(=O)[nH]3)nc2c1 the results were Giardia FBPA inh 0%, HCMV antiviral -99*, FMDV antiviral -8% and HCV inhibitor inconclusive.
For CCCN(CCC)C(=O)CSc1nc2ccccc2c(=O)n1Cc1ccco1 the results were VACV Venus inh -10%, HCMV antiviral -21, FMDV antiviral -29% and Vaccinia mCherry -16%.
CC(C)c1nc(SCC(=O)N2CCCC2)c2ccccc2n1 was read as Giardia FBPA inh 11%, HCMV antiviral -78*, FMDV antiviral -24% and HCV inhibitor inconclusive.
`CC(C)(C(=O)NCc1ccco1)n1cc(NC(=O)c2cncc(Br)c2)cn1` gave HCMV antiviral 5.
For O=C(Nc1ccc(S(=O)(=O)N2CCCCC2)cc1)C1CCCN(C(=O)c2ccc(Cl)cc2)C1 (stereo not given) the results were Giardia FBPA inh -2%, VACV Venus inh inconclusive, HCMV antiviral -65*, FMDV antiviral inconclusive, Vaccinia mCherry inconclusive and HCV inhibitor -23%.
Screening COC(=O)c1cn(NC(=O)C2CCC(C)CC2)c(=O)c2ccccc12 (stereo not given) returned Giardia FBPA inh -1%, HCMV antiviral 23, FMDV antiviral -18% and HCV inhibitor -5%.
For CCCS(=O)(=O)c1ncc(Cl)c(C(=O)N(Cc2ccccc2)Cc2ccco2)n1 the results were VACV Venus inh -12%[7.34 µM], HCMV antiviral -98*, FMDV antiviral 16µM* and Vaccinia mCherry -13%[7.34 µM].
`Cc1nc2ccccn2c1C(=O)NNS(=O)(=O)c1ccc(C(C)(C)C)cc1` gave Giardia FBPA inh -4%, VACV Venus inh -19%, HCMV antiviral -63*, FMDV antiviral inconclusive, Vaccinia mCherry -8% and HCV inhibitor inconclusive.
CC(/C=C/c1ccccc1)=N/NC(=O)c1cc([N+](=O)[O-])cc([N+](=O)[O-])c1 was read as Giardia FBPA inh 14%, VACV Venus inh -8%, HCMV antiviral 69, FMDV antiviral 0%, Vaccinia mCherry -14% and HCV inhibitor -28%.
`COc1ccc2[nH]c(=O)c(CN(Cc3cccnc3)Cc3nnnn3CC3CCCO3)cc2c1` (stereo not given) gave Giardia FBPA inh -11%, HCMV antiviral inconclusive, FMDV antiviral -14% and HCV inhibitor 1%.
CCCCN(C)CC(O)Cn1cc(/C=C/C(=O)c2ccc(OCC)cc2)c2ccccc21 (stereo not given) was read as Giardia FBPA inh 3%, VACV Venus inh inconclusive, HCMV antiviral -107*, FMDV antiviral -21% and Vaccinia mCherry inconclusive.
For CS(=O)(=O)N1CCCC(c2nc(-c3ccc(S(=O)(=O)NCc4ccccc4)cc3)no2)C1 (stereo not given) the results were Giardia FBPA inh 1%, HCMV antiviral -95*, FMDV antiviral inconclusive and HCV inhibitor inconclusive.
`C[C@@H]1CN([C@H](C)CO)C(=O)Cc2cc(NC(=O)Nc3ccccc3)ccc2O[C@@H]1CN(C)Cc1ccc2c(c1)OCO2` gave VACV Venus inh 28µM*, HCMV antiviral 15, FMDV antiviral inconclusive, Vaccinia mCherry inconclusive and HCV inhibitor 3.5µM*.
